Results published in PubChem BioAssay (EPA / NIEHS).
Where “and” joins values, the source holds several entries; their conditions need not be identical. Equal entries are not always repeated. Records with an inconclusive call do not appear. A structure can be active in one record and inactive in another. Calls of active or inactive are those of the source. Rule for the calls: active = hit-call score of the fitted dose curve at least 0.9, where 1 is the maximum; inconclusive = response in the unintended direction; inactive = score below 0.9.

biological target: Retinoic acid receptor RXR-alpha (Homo sapiens) (UniProt P19793); experiment: OT_NURR1_NURR1RXRa_1440: Odyssey Thera (OT) 24-hour HEK293T Protein Complementation Assay for Nurr1/retinoid X receptor (RXR) (AID 2283386)
Method: OT_NURR1_NURR1RXRa_1440 is a cell-based assay that uses HEK293T, a human kidney cell line, with measurements taken at 24 hours after chemical dosing in a 384-well plate.OT_NURR1_NURR1RXRa_1440 is one of one assay component(s) measured or calculated from the OT_NURR1_NURR1RXRa_1440 assay. It is designed to make measurements of protein fragment complementation, a form of binding reporter, as detected with fluorescence intensity signals by Protein-fragment Complementation technology.Data from the assay component OT_NURR1_NURR1RXRa_1440 was analyzed into 1 assay endpoint. This assay endpoint, OT_NURR1_NURR1RXRa_1440, was analyzed in the positive analysis fitting direction relative to DMSO as the negative control and baseline of activity. Using a type of binding reporter, measures of receptor for gain-of-signal activity can be used to understand the binding at the pathway-level as they relate to the gene RXRA. Furthermore, this assay endpoint can be referred to as a primary readout, because the performed assay has only produced 1 assay endpoint. To generalize the intended target to other relatable targets, this assay endpoint is annotated to the nuclear receptor intended target family, where the subfamily is non-steroidal.
Protein-fragment complementation assay, or PCA, is a method for the identification and quantification of protein-protein interactions. In the PCA, the proteins of interest ("bait" and "prey") are each covalently linked to fragments of a third protein (e.g. DHFR, which acts as a "reporter"). Interaction between the bait and the prey proteins brings the fragments of the reporter protein in close proximity to allow them to form a functional reporter protein whose activity can be measured.

Retinoic acid receptor RXR-alpha (Homo sapiens), sequence (P19793 whole entry, looked up, the tested form may be a part): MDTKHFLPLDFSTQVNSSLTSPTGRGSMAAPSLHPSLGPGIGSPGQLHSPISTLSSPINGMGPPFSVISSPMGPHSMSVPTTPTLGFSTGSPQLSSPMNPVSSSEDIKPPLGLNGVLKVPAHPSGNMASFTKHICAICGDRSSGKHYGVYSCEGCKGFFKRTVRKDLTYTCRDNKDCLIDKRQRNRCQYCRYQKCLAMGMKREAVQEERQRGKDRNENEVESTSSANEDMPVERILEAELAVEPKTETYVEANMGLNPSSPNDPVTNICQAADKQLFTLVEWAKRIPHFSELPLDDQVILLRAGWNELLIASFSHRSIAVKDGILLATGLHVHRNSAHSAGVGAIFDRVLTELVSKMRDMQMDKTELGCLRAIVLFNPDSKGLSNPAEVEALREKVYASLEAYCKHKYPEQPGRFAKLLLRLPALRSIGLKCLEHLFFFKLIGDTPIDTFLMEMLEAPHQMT

Row | SMILES | outcome | AC50
1 | C#C[C@]1(O)CC[C@H]2[C@@H]3CCc4cc(O)ccc4[C@H]3CC[C@@]21C | inactive | 18.2 µM (active)
2 | CCC(C)C1CCCCC1=O (stereo not given) | inactive | 
3 | CCC(C)COC(=O)CC(C)C (stereo not given) | inactive | 
4 | CC(C)N(c1ccccc1)C(C)C | inactive | 
5 | CCCCCCCCCCO[C@@H]1O[C@H](CO)[C@@H](O)[C@H](O)[C@H]1O | inactive | 
6 | CC(C)C(=O)c1ccccc1 | inactive | 
7 | CCCCCCCCCCCCN1CCOCC1 |  | 80.4 µM (active)
8 | CNC(=C[N+](=O)[O-])NCCSCc1ccc(CN(C)C)o1 | inactive | 
9 | CC(C)(C)c1cccc(O)c1 | inactive | 
10 | [Na+] | inactive | 
11 | CCCCCCCCCCCCS |  | 93.7 µM (active)
12 | COc1ccc2[nH]cc(CCNC(C)=O)c2c1 | inactive | 
13 | CC1COC(=O)O1 (stereo not given) | inactive | 
14 | CC(=O)CC(=O)N(C)C | inactive | 
15 | CCOCC(C)O (stereo not given) | inactive | 
16 | CCC(=O)OC(C)(C)C1CC=C(C)CC1 (stereo not given) | inactive | 
17 | CCCCCCCC(=O)N(C)C | inactive | 
18 | CCNC(=S)NCC | inactive | 
19 | O=C(c1ccc(OCCN2CCCCC2)cc1)c1c(-c2ccc(O)cc2)sc2cc(O)ccc12 | inactive | 11.9 µM (active) and 11.8 µM (active)

Row | SMILES | outcome | AC50
20 | CC(O)CN (stereo not given) | inactive | 
21 | C=CC(O)CCCCC (stereo not given) | inactive | 
22 | OCC=Cc1ccccc1 | inactive | 
23 | CCCCCCOc1ccc(O)cc1 | inactive | 
24 | CC(=O)C1=C(C)[C@@H]2C[C@@]3(C1)[C@H](C)CC[C@H]3C2(C)C |  | 90 µM (active)
25 | CCCCCCCCOC(C)=O | inactive | 
26 | CCCCC(CC)COCCO (stereo not given) | inactive | 
27 | Cc1cccc(C)c1 | inactive | 
28 | CCC(C)(C)C1CCC(OC)CC1 (stereo not given) | inactive | 
29 | CCCCOCCOCCO | inactive | 
30 | C[C@]12CC[C@@H]3c4ccc(O)cc4CC[C@H]3[C@@H]1CC[C@@H]2O | inactive | 
31 | CC(=O)c1ccc(O)cc1 | inactive | 
32 | OC[C@@H](O)[C@H](O)[C@@H](O)[C@@H](O)CO | inactive | 
33 | CCc1cccc(O)c1 | inactive | 
34 | NC(=O)c1cccnc1 |  | 82.4 µM (active)
35 | CC1=CCC(C(C)C)=CC1 | inactive | 
36 | CCCC(O)C(CC)CO (stereo not given) | inactive | 
37 | C=CC(C)CCCC(C)(C)O (stereo not given) | inactive | 
38 | CC(C)(CO)CO | inactive | 
